High-throughput results from PubChem BioAssay.
Nrf2 block – blocks Nrf2 signaling | 2.1% of 360,000 active | A549 ARE-Fluc reporter, luciferase luminescence, 18-24 h | Potency, µM (titrated, usually from 46 µM), without a hit: at the highest dose activity change, negative = inhibition, hits mostly inhibitors; note: % is set by controls: 0 for no effect and ±100 for the full control effect; nearly all actives have a fitted effect of over 60% in size
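A549 ARE_Fluc cells (5000/well, 5% FBS OPTI-MEM) pre-incubated 2 h, then treated with compounds 18-24 h at 37C/5% CO2 in concentration-response. CellTiter-Fluor viability read first; BugLite luciferase luminescence after 15 min at room temperature gives Nrf2 activity.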
ATXN2 expr inh – ATXN2 expression inhibition. HEK-293 ATXN2-luciferase reporter, luminescence, 24 h. Potency, µM (titrated, usually from 57 µM), without a hit: at the highest dose activity change, negative = inhibition, actives largely listed as inhibitors. 0.72% of 360,000 active. AID 1745845; note: % is set by controls: 0 for no effect and ±100 for the full control effect; nearly all actives have a fitted effect of over 55% in size
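qHTS (up to 57 uM final) was run with 24 h compound exposure of reporter cells at 37 °C. Each well was multiplexed: SteadyGlo luminescence measured ATXN2-luciferase expression after a fluorogenic Gly-Phe-AFC viability readout (25 uM final).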
A549 viability – kills or reduces viability of A549 cells in Nrf2 counter-screen; A549 ARE-Fluc cells, CellTiter-Fluor viability, 18-24 h; Potency, µM (doses to about 46 µM), inactives show at the top dose activity change, negative = cytotoxicity, hits mostly inhibitors; 0.16% of 390,000 active; AID 504648; note: % is set by controls: 0 for no effect and ±100 for the full control effect
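A549 ARE_Fluc cells in 5% FBS OPTI-MEM were exposed to compounds in concentration-response for 18-24 h at 37 deg C. Viability was read by CellTiter-Fluor fluorescence (Ex 405/Em 525) after 30 min, before the luciferase read.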
S2 tox – reduces viability in counter-screen for ATXN expression inhibitors; S2 cells (HEK-293 line with an ATXN2-luciferase reporter) viability, CellTiter-Fluor protease fluorescence, 24 h; Potency, µM (highest dose often 56.7 µM), most hits filed as cytotoxic; 0.49% of 400,000 active; note: nearly all actives have a fitted effect of over 40% in size
Nrf2 activator – activators of Nrf2 (ARE) signaling; AREc32 ARE-luciferase reporter (MCF7-derived line), luminescence, 24 h; 0.31% of 410,000 active; Potency, µM (doses to about 46.1 µM), inactives show at the top dose activation, usual class: activators; AID 624171; note: % of control where 0% means no effect; nearly all actives have a fitted effect of over 65% in size
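Reporter line AREc32 (ARE-Fluc), seeded overnight in OPTI-MEM with 5% FBS; compound pin-transferred, 24 hr at 37 deg C, 5% CO2; luminescent read-out.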
The depositor's hits bear a star; i = inactive; ? = inconclusive; . = not tested or not shown; ! = a repeat was not active; [ ] = remark or other dose. Most compounds without a hit are left out; they make up all but 2.9% or so of the library. Calls come from the whole dose curve; as a rule, active = well fitted curve in the direction sought with a large enough effect; inconclusive = small, poorly fitted or top-dose-only effect, or another doubt; inactive = no such curve, though single readings can be large; an effect the other way counts as inactive or inconclusive. Potency is the fitted concentration of half-maximal effect.

SMILES | Nrf2 block | ATXN2 expr inh | A549 viability | S2 tox | Nrf2 activator
CC(=O)c1ccc(OCCCC(=O)N2CCN(S(=O)(=O)c3ccc(C(C)C)cc3)CC2)cc1 | 21µM* | -22% | -22% | ? | 0%
Cc1nnc(-c2cccc(Br)c2)c2cn(-c3ccc(Br)cc3)nc12 | 15µM* | -35% | -19% | ? | 0%
CCCCOCCCNC(=O)C[C@@H]1C[C@@]2(C(=O)OC)CCCCC=C2N(Cc2ccc(Cl)cc2Cl)C1=O | . | ? | . | . | -1%
CC(=O)c1ccc(N(C)C)cc1 | 2% | 4% | -2% | i | -1%
Cc1cc(C)cc(NC(=O)N2CCC3(CC2)Oc2ccccc2C(=O)N3Cc2ccccc2F)c1 | ? | . | 0% | . | 4%
NC(=NCCc1c[nH]c2ccccc12)NS(=O)(=O)c1ccc2ccccc2c1 | 16µM* | 0% | ? | i | 5%
O=C(CCS(=O)(=O)c1ccc2c(c1)NC(=O)CO2)NCCc1ccc(Cl)cc1 | 10% | -4% | 4% | i | 0%
CCN(Cc1ccccc1)S(=O)(=O)c1c(C)n(C)c(=O)n(C)c1=O | 16% | -4% | -13% | i | 0%
CN(CC(=O)Nc1ccc(F)c(F)c1F)C(=O)/C=C/c1ccco1 | -7% | 12% | 1% | i | 13µM*
O=S(=O)(c1cc(F)ccc1F)N1CCN(c2ncnc3ccccc23)CC1 | 12µM* | . | -18% | i | 0%
C=C(C)CSc1nc2c(c(=O)[nH]c(=O)n2C)n1Cc1ccccc1 | 5.8µM* | -22% | 6% | i | 2%
COc1ccc(NC(=O)c2cc3c(-c4ccc(OC)c(OC)c4)nn(C)c3s2)cc1OC | 12µM* | 23% | -29% | i | 21%
Cc1cccc(CNC(=O)c2ccc(-c3nc(CS(=O)(=O)c4ccccc4)c(C)o3)cc2)c1 | ? | -5% | 6% | i | 1%
COc1cc(C(=O)NCCc2csc(-c3ccc(Cl)cc3)n2)cc(OC)c1OC | . | 20µM* | -1% | . | -1%
CCCCNc1ncnc2oc(-c3ccco3)c(-c3ccco3)c12 | 21µM* | . | -14% | . | .
COc1ccc(CN2CCNC(=O)C2CC(=O)N(C)CCC2CCOCC2)cc1OC (stereo unspecified) | 16% | 13% | 12% | i | -1%
Cc1nc2cc(-c3ccc(Cl)cc3)nn2c(C)c1CCC(=O)NC(C)c1ccc2c(c1)OCCO2 (stereo unspecified) | 13µM* | ? | -4% | ? | -3%
O=c1c2ccccc2sn1-c1ccc(F)cc1 | -11% | -12% | 0% | ? | 20%
OC(CC#CCN1CCCCC1)(c1ccccc1)c1ccccc1 | -2% | -12% | -1% | i | 0%
O=C(NCC(c1cccnc1)N1CCN(c2ccccc2F)CC1)c1cccc(Cl)c1 (stereo unspecified) | 21µM* | -22% | -17% | i | 4%
Nc1ccc(-n2c(N)c(C(=O)NCc3ccc4c(c3)OCO4)c3nc4ccccc4nc32)cc1 | ? | ? | -18% | i | 0%
COc1cccc2c1OC[C@@H](CO)[C@H]2N(C)C(=O)Nc1ccc(Cl)cc1Cl | 18µM* | -16% | -6% | i | 1%
CN(CC(=O)Nc1ccc(Cl)cc1)C(=O)c1cccc(S(=O)(=O)N2CCN(Cc3ccccc3)CC2)c1 | 13µM* | ? | ? | i | 1%
Cc1ccc(NC(=O)CSC2=C(C#N)C(c3ccc4c(c3)OCO4)C3=C(CCCC3=O)N2)c(C)c1 (stereo unspecified) | 12µM* | 0% | . | ? | 3%
CN(CC(=O)Nc1ccc(F)c(F)c1F)C(=O)/C=C/c1ccc(Cl)cc1 | -16% | -5% | 3% | i | 0%[9.22 µM]
SMILES | Nrf2 block | ATXN2 expr inh | A549 viability | S2 tox | Nrf2 activator
CC1=C(C(=O)Nc2ccccc2)C(c2ccc(O)cc2)n2nc(-c3ccc(Cl)cc3)nc2N1 (stereo unspecified) | -13% | 0% | -11% | 28µM* | -1%
Cn1c(SCC(=O)N/N=C/c2ccc([N+](=O)[O-])s2)nnc1-c1ccccc1 | 21µM* | ? | ? | ? | -1%
CCC(C)(C)c1ccc(Oc2cccc(C(=O)O)c2)cc1 | ? | 61% | 1% | i | 4%
O=C(CNCc1ccccc1Cl)Nc1cc(S(=O)(=O)N2CCOCC2)ccc1Cl | 16µM* | -22% | -13% | i | 8%
C#CCOCCOCCOCCNc1nc(N2CCN(C(=O)CCCCCCCCCCNC(=O)[C@H](CCCCN)n3cc(CCCC(=O)O)nn3)CC2)nc(N2CCN(C(=O)CCCCCCCCCCNC(=O)[C@H](CCCN=C(N)N)n3cc(C[C@@H](C)CC)nn3)CC2)n1 | ? | ? | -28% | 28µM* | -2%
Cc1sc2ncnc(NCC3CCCO3)c2c1C (stereo unspecified) | 21µM* | -19% | -12% | i | 0%
COc1ccc(Cc2nc3ccccc3n2Cc2ccccc2F)cc1 | 18µM* | -26% | -5% | ? | 5%
Cn1nc(C(=O)OCc2ccc(F)cc2)c2ccccc2c1=O | ? | -21% | 1% | i | 6%
CN(Cc1ccccc1)S(=O)(=O)c1ccc2c(c1)CCC(=O)N2 | -29% | -3% | 0% | i | 0%
Cc1cc(Cl)ccc1NC(=S)NCCC(c1ccccc1)c1ccccc1 | 16µM* | ? | ? | ? | 3%
O=C(Nc1ccc(O)c(-c2nc3ccccc3o2)c1)C1(c2ccccc2)CCCC1 | . | -17% | 7% | i | 0%
CC1(C(=O)NCc2cccc3ccccc23)CCN1Cc1ccccc1OC(F)F (stereo unspecified) | . | ? | . | i | -1%
Cc1c(NC(=O)Nc2ccc(Br)cc2F)sc2nc3n(c(=O)c12)CCC(C)CC3 (stereo unspecified) | 0% | 6% | 1% | i | -1%
CC1C(=O)Nc2ccc(S(=O)(=O)N3CCN(c4cccc(C(F)(F)F)c4)CC3)cc2NC1=O (stereo unspecified) | 8.2µM* | -33% | ? | i | 0%
CCOC(=O)Cc1ccc(NC(=O)n2ncc3cc(Cl)ccc32)cc1 | -20% | 20µM* | 5% | i | -4%
CN1CCN(C(=O)c2cnn(-c3cccc(Cl)c3)c2C2CCN(C(=O)OC(C)(C)C)CC2)CC1 | ? | . | 6% | . | 0%
Cc1ccc(C(=O)/C=C/c2ccccc2[N+](=O)[O-])cc1 | ? | ? | 3% | ? | 1%
CCC1CCCCN1C(=O)c1ccc([N+](=O)[O-])o1 (stereo unspecified) | 14% | -15% | -1% | i | 20µM*
CCC1CN(C(=O)NCc2ccc(C)cc2)c2cc(C)ccc2O1 (stereo unspecified) | 21µM*! | 0% | ? | i | 1%
Oc1ccc(Br)cc1CN1CCCCCCC1 | . | -1% | -1% | i | -1%
Cc1ccc2nc(Cl)c3cc(C(=O)NCCCN4CCC(C)CC4)sc3c2c1 | 1% | . | 7% | . | 10%
CC(C)C[C@H]1CN([C@@H](CC(C)C)CN2CCCC2CN2C(=S)NC[C@@H]2Cc2ccc(O)cc2)C(=S)N1CC1CCCCC1 (stereo partly specified) | ? | -3% | -6% | i | 0%
CCCC(=O)OCCNc1cc(SCc2ccco2)c2nonc2c1[N+](=O)[O-] | -10% | -35% | ? | i | ?
